Data reported in the supplement of paper PMC6555819.

What was measured:
Experiment in all cases: PBM binding z-score (relative to random genomic background probes); higher = stronger binding; sequences stand for … in GC…GCGATTGACAGCGTAGAATGAAGG
[1] = system: FXR:RXRa (NR concentration 270 nM, RXRa partner concentration 90 nM)
In short: (§1)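 Random background probes are the reference for binding z-scores. These scores derive from regression-normalized fluorescence on custom Agilent 4×180K protein-binding microarrays incubated 1 h with ligand-free nuclear receptor dimers. Binding was detected with antibodies against each partner (one per run).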

[2] = system: LXRa:RXRa (NR concentration 270 nM, RXRa partner concentration 90 nM)
In short: as §1

[3] = system: LXRa homodimer (NR concentration 270 nM)
In short: as §1

[4] = system: LXRb:RXRa (NR concentration 270 nM, RXRa partner concentration 90 nM)
In short: as §1

[5] = system: LXRb homodimer (NR concentration 270 nM)
In short: as §1

[6] = system: PPARa:RXRa (NR concentration 270 nM, RXRa partner concentration 90 nM)
In short: as §1

[7] = system: PPARg:RXRa (NR concentration 180 nM, RXRa partner concentration 90 nM)
In short: as §1

[8] = system: PPARg:RXRa 270nM:90nM, anti-RXR (NR concentration 270 nM, RXRa partner concentration 90 nM)
In short: as §1

[9] = system: PPARg:RXRa 30nM:10nM, anti-RXR (NR concentration 30 nM, RXRa partner concentration 10 nM)
In short: as §1

[10] = system: PPARg:RXRa 90nM:30nM, anti-RXR (NR concentration 90 nM, RXRa partner concentration 30 nM)
In short: as §1

[11] = system: PPARg:RXRa DBDmut IVT, anti-RXR (DBD mutation: RXRa K156A/R161A, NR concentration 270 nM, RXRa partner concentration 90 nM)
In short: as §1

[12] = system: PPARg:RXRa IVT, anti-PPARg (NR concentration 270 nM, RXRa partner concentration 90 nM)
In short: as §1

[13] = system: PPARg DBDmut:RXRa IVT, anti-PPARg (DBD mutation: PPARg1 K132A/R137A, NR concentration 270 nM, RXRa partner concentration 90 nM)
In short: as §1

[14] = system: PPARg DBDmut IVT, anti-PPARg (DBD mutation: PPARg1 K132A/R137A, NR concentration 270 nM)
In short: as §1

[15] = system: PPARg homodimer (NR concentration 180 nM)
In short: as §1

[16] = system: PXR:RXRa (NR concentration 270 nM, RXRa partner concentration 90 nM)
In short: as §1

[17] = system: PXR homodimer (NR concentration 270 nM)
In short: as §1

[18] = system: RARa:RXR (NR concentration 270 nM, RXRa partner concentration 90 nM)
In short: as §1

[19] = system: RARa homodimer (NR concentration 270 nM)
In short: as §1

[20] = system: RARb:RXRa (NR concentration 270 nM, RXRa partner concentration 90 nM)
In short: as §1

With CTCGGAAGGTCGGTTGAGGTGAGTATACGGATAA the PBM binding z-score [1] was 2.43, the PBM binding z-score [2] was 0.338 and the PBM binding z-score [3] was -0.673. The PBM binding z-score [4] was 0.113, the PBM binding z-score [5] was -0.399 and the PBM binding z-score [6] was 1.01. For the same sequence, the PBM binding z-score [7] was -0.0465, the PBM binding z-score [8] was -0.0669 and the PBM binding z-score [9] was -0.473. For the same sequence, the PBM binding z-score [10] was -0.159, the PBM binding z-score [11] was -0.598 and the PBM binding z-score [12] was 0.491. It also gave a PBM binding z-score [13] of -0.365, a PBM binding z-score [14] of -0.461 and a PBM binding z-score [15] of 0.527. The PBM binding z-score [16] was 1.84, the PBM binding z-score [17] was -0.347 and the PBM binding z-score [18] was 0.849. It also gave a PBM binding z-score [19] of -0.2 and a PBM binding z-score [20] of 1.89.
In the case of TCTCGGAGAACACGAAAGGTCAGAGCTCGACATC, the PBM binding z-score [1] is reported as 2.02, the PBM binding z-score [2] is reported as 3.08 and the PBM binding z-score [3] is reported as 1.46. For the same sequence, the PBM binding z-score [4] was 3, the PBM binding z-score [5] was -0.199 and the PBM binding z-score [6] was 3.32. For the same sequence, the PBM binding z-score [7] was 0.977, the PBM binding z-score [8] was 2.21 and the PBM binding z-score [9] was 2.43. For the same sequence, the PBM binding z-score [10] was 2.25, the PBM binding z-score [11] was 1.25 and the PBM binding z-score [12] was 1.13. For the same sequence, the PBM binding z-score [13] was -0.0833, the PBM binding z-score [14] was -0.197 and the PBM binding z-score [15] was 1.7. It also gave a PBM binding z-score [16] of 3.39, a PBM binding z-score [17] of 0.0795 and a PBM binding z-score [18] of 3.89. The PBM binding z-score [19] was 0.536 and the PBM binding z-score [20] was 3.55.
For TGAATGAGGTTATAGGATCAGGGAACGTTGCAAA, the PBM binding z-score [1] was 1.98, the PBM binding z-score [2] was 1.6 and the PBM binding z-score [3] was -0.459. For the same sequence, the PBM binding z-score [4] was 1.39, the PBM binding z-score [5] was -0.108 and the PBM binding z-score [6] was 3.28. It also gave a PBM binding z-score [7] of 2.06, a PBM binding z-score [8] of 2.51 and a PBM binding z-score [9] of 1.15. For the same sequence, the PBM binding z-score [10] was 2.08, the PBM binding z-score [11] was 1.16 and the PBM binding z-score [12] was 2.21. The PBM binding z-score [13] was 0.833, the PBM binding z-score [14] was -0.0124 and the PBM binding z-score [15] was 0.65. For the same sequence, the PBM binding z-score [16] was 1.05, the PBM binding z-score [17] was 0.148 and the PBM binding z-score [18] was 1.82. It also gave a PBM binding z-score [19] of 0.469 and a PBM binding z-score [20] of 1.48.
CCAAGCAGGCCAATCTGGGTCACTCAAGGCTTGA showed a PBM binding z-score [1] of 0.754, a PBM binding z-score [2] of 1.79 and a PBM binding z-score [3] of -0.345. The PBM binding z-score [4] was 0.979, the PBM binding z-score [5] was -1.19 and the PBM binding z-score [6] was 3.45. For the same sequence, the PBM binding z-score [7] was 2.46, the PBM binding z-score [8] was 2.55 and the PBM binding z-score [9] was 0.227. It also gave a PBM binding z-score [10] of 1.63, a PBM binding z-score [11] of 4.53 and a PBM binding z-score [12] of 4.91. The PBM binding z-score [13] was 0.213, the PBM binding z-score [14] was -1.24 and the PBM binding z-score [15] was 0.382. It also gave a PBM binding z-score [16] of 1.26, a PBM binding z-score [17] of -0.284 and a PBM binding z-score [18] of 1.71. It also gave a PBM binding z-score [19] of -1.17 and a PBM binding z-score [20] of 1.62.
Sequence TCTTGCAGATCAGCAGGTTAAGAAAGCTGGCCAA has a PBM binding z-score [1] of -0.157, a PBM binding z-score [2] of -0.083 and a PBM binding z-score [3] of -0.809. The PBM binding z-score [4] was -0.061, the PBM binding z-score [5] was -1.04 and the PBM binding z-score [6] was 0.615. The PBM binding z-score [7] was -0.601, the PBM binding z-score [8] was 0.866 and the PBM binding z-score [9] was 1.59. The PBM binding z-score [10] was 1.15, the PBM binding z-score [11] was 0.806 and the PBM binding z-score [12] was -0.167. The PBM binding z-score [13] was -1.23, the PBM binding z-score [14] was -0.975 and the PBM binding z-score [15] was -0.869. For the same sequence, the PBM binding z-score [16] was -0.219, the PBM binding z-score [17] was -1.1 and the PBM binding z-score [18] was 0.16. The PBM binding z-score [19] was -1.56 and the PBM binding z-score [20] was 0.155.
GCTCGGAGGACAAGGTAAGAGCTTTGTCCGTAGA was tested, and the PBM binding z-score [1] was -0.326, the PBM binding z-score [2] was -0.633 and the PBM binding z-score [3] was -0.985. For the same sequence, the PBM binding z-score [4] was -0.8, the PBM binding z-score [5] was -1.57 and the PBM binding z-score [6] was -0.331. The PBM binding z-score [7] was -0.742, the PBM binding z-score [8] was -0.267 and the PBM binding z-score [9] was -0.952. For the same sequence, the PBM binding z-score [10] was -0.841, the PBM binding z-score [11] was -0.716 and the PBM binding z-score [12] was -0.298. It also gave a PBM binding z-score [13] of -1.26, a PBM binding z-score [14] of -1.29 and a PBM binding z-score [15] of -1.16. The PBM binding z-score [16] was -0.574, the PBM binding z-score [17] was -1.14 and the PBM binding z-score [18] was -0.493. For the same sequence, the PBM binding z-score [19] was -1.14 and the PBM binding z-score [20] was 0.88.
CCTAGTTGGTCAAGATCACACACGCTATAGGTAC showed a PBM binding z-score [1] of 0.117, a PBM binding z-score [2] of 0.306 and a PBM binding z-score [3] of 0.456. The PBM binding z-score [4] was 0.468, the PBM binding z-score [5] was 0.508 and the PBM binding z-score [6] was 0.119. The PBM binding z-score [7] was 1.18, the PBM binding z-score [8] was 0.452 and the PBM binding z-score [9] was 0.398. For the same sequence, the PBM binding z-score [10] was 0.0188, the PBM binding z-score [11] was 1.36 and the PBM binding z-score [12] was 1.04. It also gave a PBM binding z-score [13] of 0.47, a PBM binding z-score [14] of 1.08 and a PBM binding z-score [15] of 1.14. The PBM binding z-score [16] was 0.0789, the PBM binding z-score [17] was 0.685 and the PBM binding z-score [18] was -0.0472. The PBM binding z-score [19] was 1.56 and the PBM binding z-score [20] was 1.03.
